Pf growth 48h: inhibits P. falciparum growth in the first generation, 48 h; 310,000 compounds, 5.9% hits; P. falciparum luciferase growth in erythrocytes, 48 h; Potency, µM (titrated, usually from 28.7 µM), hits mostly inhibitors; AID 504832
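First compound was added to culture medium, then infected red cells at 0.1% parasitemia and 2% hematocrit (final). After incubation at 37 C under 5% CO2, luciferase detection reagent was dispensed and light output recorded.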
CHX counter: counter-screen hit for Shiga toxin inhibitors, cycloheximide; 300,000 compounds, 12% hits; max response, %; cell reporter, cycloheximide protein synthesis inhibition counterscreen; AID 2314; in the data active means max response mostly above about 13%, no sharp cut-off; inactive means mostly below about 14%; further: read at 38.3 µM for the half of the compounds with a filed dose
HCMV inh: blocks human cytomegalovirus replication; activity change, negative = inhibition, % at 57.5 µM; HFF cells, HCMV-luciferase reporter, 72 h; hits give low values; 410,000 compounds, 4.5% hits; in the data active means activity change below about -60%; inconclusive means no clear call, values can overlap the other calls; inactive means above about -39%
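Two compound doses tested in HFFs infected with HCMV-luciferase, MOI 1 PFU/cell, 72 h at 37C. Lysate luminescence read with OneGlo; data normalized against buffer-only and 10uM Salinomycin inhibitor controls.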
Shiga inhibitor: inhibitors of Shiga toxin in Vero cells. Vero cells, Shiga toxin protein synthesis inhibition reporter. inhibition, % at 38.7 µM. 290,000 compounds, 9.2% hits; in the data active means inhibition mostly above about 28%, no sharp cut-off; inactive means mostly below about 43%
Pf growth 96h: inhibits malaria parasite growth, 96 h; P. falciparum luciferase reporter growth, 96 h; 320,000 compounds, 6.9% hits; Potency, µM (series often up to 28.7 µM), hits mostly inhibitors; AID 504834
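Infected RBCs, 2% Hct / 0.05% parasitemia final; luciferase-reporter P. falciparum; cpd 96 h, 37 C, 5% CO2; luciferase detection reagent; luminescence.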
Each line names hits and unclear results; the compound was inactive in the other large screens. A selection: hits, their analogues and other compounds. The true share with any hit is near 20%. Unless noted, the call rests on the fitted dose curve; in most records, active means well fitted inhibition curve with a large enough effect; inconclusive means small, poorly fitted or top-dose-only effect, or another doubt; inactive means no such curve, though single readings can be large or run the other way.

CC1(C)C2CC=C(/C=N/n3cnnc3)C1C2 (stereo not given)	none
COc1ccc(OC)c(-c2nc(C(=O)NC3CCN(Cc4ccccc4)CC3)cc3c2[nH]c2ccccc23)c1	Pf growth 48h 8.28µM, Pf growth 96h 3.7µM
O=c1cc(CSc2nnc(-c3cccnc3)n2-c2ccccc2F)nc2sccn12	none
C/C(CC(=O)Nc1cccc(C(F)(F)F)c1)=N\NC(=O)c1cnccn1	CHX counter 26.4, Shiga inhibitor 53.2
COc1ccc(-c2cc(C)no2)cc1S(=O)(=O)N1CCN(c2ccccn2)CC1	none
CC(C)(C)NS(=O)(=O)c1ccc(CCC(=O)NCc2ccco2)cc1	Pf growth 96h 12µM
O=C(Nc1ccc(F)cc1)c1ccccc1F	CHX counter 41.8, Shiga inhibitor 114.0
O=C(CCCCCNS(=O)(=O)c1ccc(Br)cc1)NCCN1CCOCC1	none
CN1N=C2c3ccccc3CCC2C1c1ccc(Cl)cc1 (stereo not given)	Pf growth 48h inconclusive, CHX counter 35, Shiga inhibitor 72, Pf growth 96h 1.5µM
O=C(CSc1nc(-c2ccccc2)cs1)NC(=O)NCc1ccco1	Pf growth 48h inconclusive, CHX counter 24.7, Pf growth 96h inconclusive
CSC(=NS(=O)(=O)c1ccccc1)NNC(=O)c1c(-c2c(Cl)cccc2Cl)noc1C	none (no result: Pf growth 48h, CHX counter, Shiga inhibitor, Pf growth 96h)
CC(=O)c1cccc(NC(=S)NCc2ccco2)c1	Pf growth 96h inconclusive
CC(C(=O)N1CCc2ccccc21)N1CCc2ccccc2C1 (stereo not given)	Pf growth 48h inconclusive, Pf growth 96h 9.28µM
CSc1ccc(CNC(=O)C2Cc3cc(S(=O)(=O)N4CCCCC4)ccc3N2C(C)=O)cc1 (stereo not given)	Pf growth 96h 14.7µM
CC(=O)Nc1ccc(NS(=O)(=O)c2cc([N+](=O)[O-])ccc2C)cc1	HCMV inh -71
Cc1ccc(S(=O)(=O)Cn2nnnc2CN(Cc2ccco2)Cc2cccs2)cc1	Pf growth 48h 10.4µM
COC(=O)Nc1ccc(S(=O)(=O)N2CCC(C(=O)N3CCCC(C)C3)CC2)cc1 (stereo not given)	none
O=C(N/N=C/c1cccc(Oc2ccccc2)c1)c1ccc(O)cc1O	Pf growth 96h inconclusive
CC(OC(=O)c1c2c(nc3ccccc13)/C(=C\c1ccc3c(c1)OCO3)CCC2)C(=O)Nc1ccc(S(N)(=O)=O)cc1 (stereo not given)	Pf growth 48h inconclusive, CHX counter 41.7, Shiga inhibitor 48.9, Pf growth 96h inconclusive (no result: HCMV inh)
CC(CN1CCOCC1)OC(=O)c1ccccc1Br (stereo not given)	CHX counter 25 (no result: Pf growth 96h)
COCc1cc(CN2CCN(Cc3ccsc3)C(CCO)C2)ccc1OC (stereo not given)	none
O=C(COC(=O)c1ccccc1NC(=O)c1ccco1)NCCC1=CCCCC1	CHX counter 30 (no result: Pf growth 96h)
CC(O)CNc1nc(Cl)c(C#N)s1 (stereo not given)	HCMV inh inconclusive
CCCCSc1n[nH]c(N)n1	none
COc1cc(Nc2nn(-c3ccc(OC(F)(F)F)cc3)nc2C(C)=O)cc(OC)c1	none (no result: Pf growth 48h, CHX counter, Shiga inhibitor, Pf growth 96h)
CCn1nnc(NC(=O)c2ccc(C(C)(C)C)cc2)n1	Pf growth 48h 2.9µM, CHX counter 36
CC1CCCCC1NC(=O)c1cc2ccccc2o1 (stereo not given)	CHX counter 35, Shiga inhibitor 35, Pf growth 96h inconclusive
COc1ccc2c(CNC3CCCCCC3)c(C(=O)O)n(Cc3ccccc3F)c2c1	none (no result: Pf growth 48h, CHX counter, Shiga inhibitor, Pf growth 96h)
CO/C([O-])=N/c1c[n+](-c2ccc(Cl)cc2)no1	none
CC1CCCN(C(=O)CN2CCC(c3nc4ccc(Cl)cc4[nH]3)CC2)C1 (stereo not given)	Pf growth 48h inconclusive, Pf growth 96h inconclusive
Clc1ccccc1-c1nnc(COc2ccccc2)o1	none (no result: Pf growth 48h, CHX counter, Shiga inhibitor, Pf growth 96h)
Cc1ccc(S(=O)(=O)N2CCN(c3c([N+](=O)[O-])cc(C(F)(F)F)cc3[N+](=O)[O-])CC2)cc1	Pf growth 48h inconclusive
CCCOc1ccccc1/C=N/NC(=O)C1CC1	Pf growth 48h inconclusive
Cc1nc2c(s1)sc1ccccc12	CHX counter 18.9
Cc1ccc(-c2csc(NC(=O)c3cccc(S(=O)(=O)N4CCN(C)CC4)c3)n2)cc1	Pf growth 96h 7.38µM
Cn1c(=O)c2c(c3ccccc31)OC(=O)CC2c1cccc(F)c1 (stereo not given)	none (no result: Pf growth 48h, CHX counter, Shiga inhibitor, Pf growth 96h)
COc1ccc(Nc2nccc3c2cc(-c2ccccc2OC)n3C)cc1	HCMV inh -67.2 (no result: Pf growth 48h, CHX counter, Shiga inhibitor, Pf growth 96h)
CCS(=O)(=O)c1nc(S(=O)(=O)c2ccc(Cl)cc2)c(N2CCC3(CC2)OCCO3)s1	none
Cn1c(=O)c([N+](=O)[O-])c(N2CCN(Cc3ccc4c(c3)OCO4)CC2)c2ccccc21	Pf growth 48h 12µM, Pf growth 96h 12µM
CCn1c2ccccc2c2cc(NC(=O)CSc3nccc(=O)[nH]3)ccc21	Pf growth 48h inconclusive
COc1cccc(-c2csc(N3CCN(C(=S)Nc4cccc(C)c4)CC3)n2)c1	Pf growth 48h inconclusive, CHX counter 18.5, HCMV inh -67.1, Pf growth 96h inconclusive
COc1ccc(NC(=O)c2oc3ccccc3c2NC(=O)C2CCCCC2)c(OC)c1	none (no result: Pf growth 48h, CHX counter, Shiga inhibitor, Pf growth 96h)
COc1ccc(-c2cc(C(=O)NCc3cccs3)no2)cc1	CHX counter 23, Shiga inhibitor 60
COc1ccccc1C(=O)Nc1nnc(-c2ccccc2)s1	CHX counter 35 (no result: Shiga inhibitor)
COc1ccccc1N1CCN(c2ccc(=O)n(CC(=O)Nc3ccc(F)c(F)c3)n2)CC1	none (no result: Pf growth 48h, CHX counter, Shiga inhibitor, Pf growth 96h)
CCN(C(=O)COC(=O)c1ccc(C)c(S(=O)(=O)N2CCCCC2)c1)C1CCS(=O)(=O)C1 (stereo not given)	Pf growth 48h inconclusive (no result: CHX counter, Shiga inhibitor)
CCc1ccccc1OCC(=O)Nc1nc(-c2cccnc2)cs1	Pf growth 48h 4.15µM, HCMV inh -65.2, Pf growth 96h 4.15µM
CCCCCCC(=O)N(O)C1CC(=O)N(Cc2ccccc2)C1=O (stereo not given)	Pf growth 48h 5.9µM (no result: Pf growth 96h)
CCOC(=O)Cc1csc(NC(=O)c2ccc(NC(C)=O)cc2)n1	none
COc1ccc(NC(=O)COC(=O)CCc2ccc(S(=O)(=O)N3CCOCC3)cc2)cc1Cl	none (no result: Pf growth 48h, CHX counter, Shiga inhibitor, Pf growth 96h)
CCn1nc(C)c(CN2CCC(C(=O)Nc3cccc(-c4cccc(F)c4)c3)CC2)c1C	Pf growth 48h 10µM
O=C(NNC(=O)c1ccccc1F)c1ccc2nc[nH]c2c1	CHX counter 22
COc1ccc(N=C2SCC(=O)N2c2ccc(OC)cc2)cc1	Pf growth 96h inconclusive (no result: Pf growth 48h)
Nc1ccccc1C(=O)Nc1ccc(Cl)cc1Cl	CHX counter 33, Shiga inhibitor 127
Cc1ccc(OCC(=O)Nc2cc3nn(-c4ccccc4)nc3cc2C)cc1	none (no result: Pf growth 48h, CHX counter, Shiga inhibitor, Pf growth 96h)
O=C(c1cc2nc(C3CC3)cc(C(F)F)n2n1)N1CCOCC1	Shiga inhibitor 32.5
O=C(Nc1nnc(Cc2ccc(Cl)cc2)s1)c1cccs1	none
N=c1ccn(Cc2ccc(Cl)cc2Cl)cc1	HCMV inh -97, Pf growth 96h 1.5µM (no result: Pf growth 48h)
CCOC(=O)C1(Cc2cccc(OC)c2)CCCN(C(=O)c2cc(CC(C)C)[nH]n2)C1 (stereo not given)	CHX counter 53, Shiga inhibitor 87, Pf growth 96h inconclusive
CC1CCCc2sc3nc(SCC(=O)c4ccc(Br)cc4)nc(N)c3c21 (stereo not given)	none (no result: Pf growth 48h, CHX counter, Shiga inhibitor, Pf growth 96h)
Cc1nn(Cc2ccc(Cl)cc2Cl)c(C)c1NC(=O)C1C2CCC(O2)C1C(=O)O (stereo not given)	Pf growth 48h inconclusive, HCMV inh -64, Pf growth 96h inconclusive

Assay outcomes as filed in PubChem BioAssay.
